Data published in PubChem BioAssay (Tox21).
Inconclusive results are not listed. The source holds several records for some structures; these can differ, active in one and inactive in another. Activity calls are given as the source filed them. Calls come from the whole dose curve; as a rule, active = well fitted inhibition curve with a large enough effect in the repeat runs; inconclusive = weak or mixed curves; inactive = no such curve, though single readings can be large or run the other way.

Target: Cytochrome P450 2D6 (Homo sapiens) (UniProt P10635)
Experiment: Cytochrome P450 Family 2 Subfamily D Member 6 (CYP2D6) small molecule antagonists: luciferase reporter qHTS assay (AID 1671196); note: nearly all actives have a fitted effect of over 50% in size
Details: P450-Glo CYP2D6 enzyme assay, luciferin luminescence, 1 h; series mostly up to 115 µM; activity change, negative = inhibition: at the top concentration
Description: U.S. Tox21 Program National Center for Advancing Translational Sciences [NCATS] U.S. Environmental Protection Agency [EPA] National Institutes of Environmental Health Sciences [NIEHS] National Toxicology Program [NTP] U.S. Food and Drug Administration [FDA] Tox21 Assay Overview: Cytochrome P450 (CYP) enzymes are membrane-bound hemeproteins that play a key role in metabolism of drugs and xenobiotics. Evaluation of the effect of chemicals on CYP isozymes is useful to minimize the adverse drug reactions and toxicities in drug development process. Tox21 chemicals were tested for their effect on CYP enzyme activities by using P450-Glo (TM) screening systems (Promega Corporation, Madison, WI). These systems provide a luminescent method containing proluciferin substrates and are converted to luciferin products by CYP isozymes. The luciferin products formed are detected with a luciferin detection reagent, and the amount of light produced is proportional to CYP activity. P450-Glo (TM) CYP2D6 screening system (Catalog. No. V9890) was used to detect the compounds that interfere in CYP2D6 activity.
Tox21 Assay Protocol Summary: Two ul of enzyme-substrate mix was dispensed into medium binding white/solid 1536-well plates (Greiner Bio-One North America Inc., Monroe, NC) using a BioRaptr Flying Reagent Dispenser (FRD, Beckman Coulter, Brea, CA). […] The assay plates were incubated at room temperature for 10 min. Then 2 ul of NADPH regeneration solution was added to each well of the assay plates using an FRD and incubated at room temperature for 1 h. The reaction was stopped by adding 4 ul of detection reagent using an FRD and after 20 min incubation at room temperature the luminescence signal was measured using a ViewLux plate reader (Perkin Elmer, Shelton, CT). Data were expressed as relative luminescence units.
% is set by controls: 0 for no effect and ±100 for the full control effect; potency is the fitted concentration of half-maximal effect.

Cytochrome P450 2D6 (Homo sapiens), sequence (P10635 whole entry, looked up): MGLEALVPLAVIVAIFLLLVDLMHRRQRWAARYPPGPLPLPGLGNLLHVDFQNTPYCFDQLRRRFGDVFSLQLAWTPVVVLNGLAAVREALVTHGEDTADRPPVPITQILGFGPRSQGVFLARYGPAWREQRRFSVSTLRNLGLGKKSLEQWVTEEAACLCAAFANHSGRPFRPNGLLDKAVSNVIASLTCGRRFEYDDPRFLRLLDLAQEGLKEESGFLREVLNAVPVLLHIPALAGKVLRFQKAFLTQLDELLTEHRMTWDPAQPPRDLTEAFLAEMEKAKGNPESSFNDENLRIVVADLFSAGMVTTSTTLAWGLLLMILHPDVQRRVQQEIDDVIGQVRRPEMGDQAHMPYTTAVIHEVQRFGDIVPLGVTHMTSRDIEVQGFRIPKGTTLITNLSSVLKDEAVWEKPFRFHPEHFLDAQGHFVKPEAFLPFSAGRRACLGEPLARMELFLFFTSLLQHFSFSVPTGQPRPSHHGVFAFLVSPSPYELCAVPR

Row | SMILES | activity change, negative = inhibition | Potency
1 | CCCCCCCCCCBr | -13.2% (inactive) | 
2 | CC(=O)OC1(c2ccccc2)CCN(CCc2ccccc2)CC1 |  | 0.727 µM (active)
3 | Oc1ccc(C(=C(Cl)Cl)c2ccc(O)cc2)cc1 | -13% (inactive) | 
4 | CC1(C)C(/C=C(\Cl)C(F)(F)F)C1C(=O)OC(C#N)c1cccc(Oc2ccccc2)c1 (stereo not given) | -26.9% (inactive) | 
5 | CC(C)(COCC1CO1)COCC1CO1 (stereo not given) | 1.5% (inactive) | 
6 | O=[N+]([O-])c1cc(Cl)ccc1Cl | -5.11% (inactive) | 
7 | Clc1ccc(-c2ccc(Cl)c(Cl)c2Cl)c(Cl)c1Cl | -2.72% (inactive) | 
8 | CC(C)CBr | -18% (inactive) | 
9 | C1CCC2CCCCC2C1 (stereo not given) | 2.8% (inactive) | 
10 | CC(C)OC(=O)C(O)(c1ccc(Cl)cc1)c1ccc(Cl)cc1 |  | 31.7 µM (active)
11 | C[C@@H]1O[C@@H](O[C@@H]2C=C3CC[C@@H]4[C@H](CC[C@]5(C)[C@@H](c6ccc(=O)oc6)CC[C@]45O)[C@@]3(C)CC2)[C@H](O)[C@H](O)[C@H]1O | -13.7% [at 53 µM] (inactive) | 
12 | CCCCCCCCCCCCCC[P+](CCCCCC)(CCCCCC)CCCCCC (tested in a mixture with another compound) |  | 1.26 µM (active)
13 | COC[C@H](C)N(C(=O)CCl)c1c(C)csc1C | -9.15% (inactive) | 
14 | COC12CC[C@@]3(C[C@@H]1C(C)(O)C(C)(C)C)[C@H]1Cc4ccc(O)c5c4[C@@]3(CCN1CC1CC1)[C@H]2O5 (stereo not given in full) |  | 2.23 µM (active)
15 | O=[N+]([O-])c1c2ccccc2cc2ccccc12 |  | 2.22 µM (active)
16 | CCCCCCCCCCCCCCCCCCn1cc[n+](C)c1 |  | 0.888 µM (active)
17 | CNC(C)Cc1ccc2c(c1)OCO2 (stereo not given) |  | 0.491 µM (active)
18 | O=C(Nc1ccc2[nH]ccc2c1)c1cc2cc(F)ccc2n1Cc1cccc(F)c1 |  | 15.9 µM (active)
19 | COc1ccc(OC)c(C=O)c1 | -15.9% (inactive) | 
20 | CCCN(CC)CC1COC2(CCC(C(C)(C)C)CC2)O1 (stereo not given) |  | 12.6 µM (active)

Row | SMILES | activity change, negative = inhibition | Potency
21 | [Cl][Sn]([c]1ccccc1)([c]1ccccc1)[c]1ccccc1 |  | 0.952 µM (active)
22 | COc1ccc([N+](=O)[O-])cc1O | -0.371% [at 53 µM] (inactive) | 
23 | Clc1ccc(CCC(Cn2ccnc2)Sc2c(Cl)cccc2Cl)cc1 (stereo not given) |  | 2.19 µM (active)
24 | C=COCCCl | -4.84% (inactive) | 
25 | Oc1ccccc1Br | -0.231% (inactive) | 
26 | Clc1ccc(Oc2ccccc2)cc1 | -13.1% (inactive) | 
27 | COC(=O)N(C(=O)N1COC2(C(=O)OC)Cc3cc(Cl)ccc3C2=N1)c1ccc(OC(F)(F)F)cc1 (stereo not given) | -13.1% [at 53 µM] (inactive) | 
28 | CN(C)CCc1c[nH]c2ccc(O)cc12 |  | 17.4 µM (active)
29 | CC(C)C1CCC(Cc2ccc(Cl)cc2)C1(O)Cn1cncn1 (stereo not given) |  | 22.2 µM (active)
30 | CC(c1ccc(O)cc1)c1ccc(O)cc1 |  | 33.4 µM (active) and inactive
31 | OC(c1ccc(Cl)cc1)(c1ccc(Cl)cc1)C(Cl)(Cl)Cl |  | 31.7 µM (active)
32 | Oc1ccc(C2(c3ccc(O)cc3)c3ccccc3-c3ccccc32)cc1 |  | 79.6 µM (active)
33 | N#CC(Cl)Cl |  | 61.6 µM (active)
34 | CC1(C)CN=C(NN=C(/C=C/c2ccc(C(F)(F)F)cc2)/C=C/c2ccc(C(F)(F)F)cc2)NC1 |  | 11.2 µM (active)
35 | ClC1=C(Cl)[C@]2(Cl)[C@H]3[C@H]([C@H]4C=C[C@H]3C4)[C@@]1(Cl)C2(Cl)Cl | -6.03% (inactive) | 
36 | CC(=O)c1ccc(-c2ccccc2)cc1 | -18.1% (inactive) | 
37 | Clc1ccc(C(c2ccccc2Cl)C(Cl)(Cl)Cl)cc1 (stereo not given) | -10.3% [at 53 µM] (inactive) | 
38 | Cc1cc(C)c(C2=C(OC(=O)CC(C)(C)C)C3(CCCC3)OC2=O)c(C)c1 | -15.9% (inactive) | 
39 | c1ccc2cc3c(cc2c1)-c1cccc2cccc-3c12 | -11.2% (inactive) | 
40 | CC(C)(c1ccc(O)c(-c2ccccc2)c1)c1ccc(O)c(-c2ccccc2)c1 |  | 63.3 µM (active)
